This is a sample that favours compounds with a hit; in the whole collection about 2.9% have one here.
PLCb3 inh = blocks human PLC-beta3 enzyme activity | Q01970 | Purified PLC-beta3, fluorogenic substrate, fluorescence | inhibition, % at 12.2 µM | 370,000 tested, 0.18% active | AID 720704; in the data active means inhibition above about 11%;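 further: 0% = median of compound wells on plate and 100% = full blocker control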
PLCg1 inh = inhibitors of human phospholipase C gamma1; purified PLC-gamma1, fluorogenic substrate, fluorescence; inhibition, % at 12.2 µM; 370,000 tested, 0.84% active; AID 720700; in the data active means inhibition above about 9.5%
KLK7 zymogen act = proKLK7 (human) activation, primary screen | AID 652039 | 370,000 tested, 0.9% active | P49862 | purified proKLK7, EDANS-DABCYL substrate fluorescence; 100% is mature enzyme control, 0% vehicle | activation, % at 7 µM;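 active means activation above the mean of all tested compounds plus 3 SD, computed per campaign excluding outliers beyond control limits, cut at about 13% in these data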
ADAM10 inh = inhibits human ADAM10 | O14672 | recombinant ADAM10, EDANS/DABCYL FRET peptide cleavage, 3 h | inhibition, % at 7 µM | 370,000 tested, 0.62% active;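 active means inhibition above a per-campaign cutoff equal to the mean of compounds falling between control-based bounds plus 3 SD, cut at about 20% in these data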;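 further: 0% = DMSO wells while the 100% control is not disclosed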
ADAM17 inh = inhibits human ADAM17; recombinant ADAM17, EDANS/DABCYL FRET peptide cleavage; 370,000 tested, 0.83% active; inhibition, % at 6.95 µM; AID 720648;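 active means inhibition above the mean of compounds lying between control limits plus 3 SD, set per campaign, cut at about 8.5% in these data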;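 further: 0% = DMSO-only wells as the low control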
Target sequence (P78536 215-824 limits assumed): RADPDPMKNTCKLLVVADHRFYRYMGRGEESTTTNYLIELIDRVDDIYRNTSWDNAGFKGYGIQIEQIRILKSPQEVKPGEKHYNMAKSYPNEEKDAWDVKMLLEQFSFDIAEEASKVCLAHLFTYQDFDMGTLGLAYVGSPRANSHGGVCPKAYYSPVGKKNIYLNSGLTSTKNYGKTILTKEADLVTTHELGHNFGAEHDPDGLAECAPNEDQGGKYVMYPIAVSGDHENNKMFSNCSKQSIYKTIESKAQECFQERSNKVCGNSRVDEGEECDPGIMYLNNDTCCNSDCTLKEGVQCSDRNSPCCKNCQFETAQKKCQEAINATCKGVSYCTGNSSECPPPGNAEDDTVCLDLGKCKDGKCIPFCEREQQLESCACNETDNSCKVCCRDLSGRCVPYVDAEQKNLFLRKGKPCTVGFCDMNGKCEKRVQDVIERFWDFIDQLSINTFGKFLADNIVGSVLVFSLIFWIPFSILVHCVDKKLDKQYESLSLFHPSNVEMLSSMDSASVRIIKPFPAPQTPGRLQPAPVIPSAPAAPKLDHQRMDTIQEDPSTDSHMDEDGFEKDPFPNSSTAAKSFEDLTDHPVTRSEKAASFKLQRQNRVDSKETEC
ADAM10 ctr = inhibits human ADAM10 in ADAM17 exosite counter-screen; shares compounds with ADAM17 inh; recombinant ADAM10, EDANS/DABCYL FRET peptide cleavage, 3 h; 2,900 tested, 47% active; inhibition, % at 6.95 µM;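 active means mean inhibition over the triplicate runs exceeds the activity threshold set in the earlier primary screen, cut at about 20% in these data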;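 further: 0% = DMSO wells and 100% = marimastat wells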
ADAM17 confirm = human ADAM17 inhibition, confirmation | shares compounds with ADAM17 inh | recombinant ADAM17, EDANS/DABCYL QFRET peptide cleavage | inhibition, % at 6.95 µM | 2,900 tested, 65% active | AID 743257;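 active means mean inhibition across replicates above the hit cutoff set in the primary screen, cut at about 8.5% in these data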;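 further: 0% = DMSO wells and 100% = marimastat wells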
The depositor's hits bear a star.

Results for CCCCSc1nc(C)cc(SCC(=O)N/N=C/c2cccc(OC)c2O)n1 ?
PLCb3 inh: -32; PLCg1 inh: -18; KLK7 zymogen act: -2; ADAM10 inh: 11; ADAM17 inh: 14*; ADAM10 ctr: 2; ADAM17 confirm: 8

Results for COc1cccc(NC(=O)CC2SC(=Nc3ccccc3)NC2=O)c1 (stereo not drawn) ?
PLCb3 inh: 1; PLCg1 inh: 0; KLK7 zymogen act: 0; ADAM10 inh: -3; ADAM17 inh: -1

What do the screens show for `O=S(=O)(Nc1cccc(-c2ccc(N3CCCCCC3)nn2)c1)c1ccc(F)cc1`?
PLCb3 inh: -17; PLCg1 inh: -4; KLK7 zymogen act: 0; ADAM10 inh: 7; ADAM17 inh: -2

How did Cc1[nH]c2ccccc2c1/C=N/Nc1ccc([N+](=O)[O-])cc1 do in these assays?
PLCb3 inh: -16; PLCg1 inh: -13; KLK7 zymogen act: -1; ADAM10 inh: 20; ADAM17 inh: 10*; ADAM10 ctr: 10; ADAM17 confirm: 6

What do the screens show for `CCOC(=O)c1c(C)[nH]c(N=Nc2cccc(OC)c2)c1C`?
PLCb3 inh: -7; PLCg1 inh: 2; KLK7 zymogen act: 0; ADAM10 inh: 9; ADAM17 inh: 1

Results for CCOC(=O)c1ccccc1NC(=O)COC(=O)c1ccc(C)c(S(=O)(=O)N2CCOCC2)c1 ?
PLCb3 inh: 1; PLCg1 inh: 0; KLK7 zymogen act: 0; ADAM10 inh: -9; ADAM17 inh: -3

What do the screens show for `COc1ccc(Cn2c(=N)c(C(=O)NC3CCCCC3)cc3c(=O)n4ccccc4nc32)cc1`?
PLCb3 inh: -42; PLCg1 inh: -26; KLK7 zymogen act: 0; ADAM10 inh: -16; ADAM17 inh: -9

How did COc1cccc(C(=O)N[C@H](C(=O)N2CCC[C@H]2C(=O)NCCc2ccccc2Cl)C(C)C)c1 do in these assays?
PLCb3 inh: 1; PLCg1 inh: 3; KLK7 zymogen act: 0; ADAM10 inh: -8; ADAM17 inh: -4

Results for COC(=O)[C@@H]1C[C@@]2(O)[C@H](O)[C@H](O)[C@H](O)C[C@H]2N1Cc1ccc(C(F)(F)F)cc1 ?
PLCb3 inh: 8; PLCg1 inh: 4; KLK7 zymogen act: 0; ADAM10 inh: 1; ADAM17 inh: 10*; ADAM10 ctr: 7; ADAM17 confirm: 6

How did CN(C)S(=O)(=O)c1cc(NC(=O)COC(=O)Cc2cccc3ccccc23)ccc1Cl do in these assays?
PLCb3 inh: 2; PLCg1 inh: 3; KLK7 zymogen act: 0; ADAM10 inh: 16; ADAM17 inh: 8.8*; ADAM10 ctr: 27*; ADAM17 confirm: 17*

How did CCOc1cc(C(=O)OCC(=O)Nc2ccc(SC(F)F)cc2)cc(OCC)c1OCC do in these assays?
PLCb3 inh: -2; PLCg1 inh: -1; KLK7 zymogen act: 0; ADAM10 inh: 19; ADAM17 inh: 10*; ADAM10 ctr: 38*; ADAM17 confirm: 18*

What do the screens show for `CCOC(=O)Nc1ccc([N+](=O)[O-])cc1OC`?
PLCb3 inh: 1; PLCg1 inh: 0; KLK7 zymogen act: 1; ADAM10 inh: -1; ADAM17 inh: -4

Results for Cc1cccc(Cn2cc(CN3CC(N(C)CCOC(=O)c4cc(C)cc(C)c4)CS3(=O)=O)nn2)c1 (stereo not drawn) ?
PLCb3 inh: 3; PLCg1 inh: 1; KLK7 zymogen act: 3; ADAM10 inh: 3; ADAM17 inh: 4

What do the screens show for `COc1cc(-c2csc(NC3CCCCC3)n2)cc(OC)c1OC`?
PLCb3 inh: -10; PLCg1 inh: 0; KLK7 zymogen act: 1; ADAM10 inh: 7; ADAM17 inh: 0

Results for Cc1ccc(S(=O)(=O)N2CCCCC2)cc1NC(=O)CNc1ccc(C(F)(F)F)cc1 ?
PLCb3 inh: 0; PLCg1 inh: 4; KLK7 zymogen act: 0; ADAM10 inh: 17; ADAM17 inh: 9.4*; ADAM10 ctr: 17; ADAM17 confirm: 11*

How did COc1ccc(-n2c(=S)[nH]c3cc(C(=O)Nc4ccccc4OC)ccc3c2=O)c(OC)c1 do in these assays?
PLCb3 inh: -3; PLCg1 inh: 1; KLK7 zymogen act: 0; ADAM10 inh: 17; ADAM17 inh: 9.0*; ADAM10 ctr: 28*; ADAM17 confirm: 12*

What do the screens show for `Cc1c(Cc2ccccc2)c(=O)oc2cc(OC(=O)c3ccccc3)ccc12`?
PLCb3 inh: -33; PLCg1 inh: -23; KLK7 zymogen act: -1; ADAM10 inh: -70; ADAM17 inh: -22

Results for O=C(CN1CCN(c2nc(-c3ccccc3)cs2)CC1)Nc1ccc(Cl)c(Cl)c1 ?
PLCb3 inh: -2; PLCg1 inh: -2; KLK7 zymogen act: 0; ADAM10 inh: 13; ADAM17 inh: 8.8*; ADAM10 ctr: 19; ADAM17 confirm: 12*

How did O=S(=O)(NCCc1ccc(F)cc1)c1cc(C(F)(F)F)ccc1Br do in these assays?
PLCb3 inh: 4; PLCg1 inh: 3; KLK7 zymogen act: 1; ADAM10 inh: 19; ADAM17 inh: 9.9*; ADAM10 ctr: 22*; ADAM17 confirm: 11*

Results for COc1ccc(C)cc1N(C(=O)c1ccccc1)c1nc2ccccc2s1 ?
PLCb3 inh: 1; PLCg1 inh: 5; KLK7 zymogen act: -1; ADAM10 inh: 9; ADAM17 inh: 9.9*; ADAM10 ctr: 26*; ADAM17 confirm: 18*

What do the screens show for `C=CCN(C(=O)[C@@H](C)[C@@H](O)c1ccc(C(C)=O)cc1)c1ccccc1`?
PLCb3 inh: -3; PLCg1 inh: -2; KLK7 zymogen act: 0; ADAM10 inh: -3; ADAM17 inh: -4

What do the screens show for `COC(=O)c1cc2c(c3c4cc(OC)ccc4n(S(=O)(=O)c4ccccc4)c13)C(=O)N(Cc1ccc(C(F)(F)F)cc1)C2`?
PLCb3 inh: -9; PLCg1 inh: -7; KLK7 zymogen act: 0; ADAM10 inh: -12; ADAM17 inh: -4

Results for CC1CCc2c(C(=O)Oc3cccc(-n4cnnn4)c3)csc2C1 (stereo not drawn) ?
PLCb3 inh: -6; PLCg1 inh: -2; KLK7 zymogen act: 0; ADAM10 inh: 19; ADAM17 inh: 8.8*; ADAM10 ctr: 15; ADAM17 confirm: 11*

What do the screens show for `Nc1ccn([C@@H]2O[C@H](C(=O)N[C@H](Cc3ccccc3)C(=O)NCC(=O)N3CCOCC3)[C@@H](O)[C@H]2O)c(=O)n1`?
PLCb3 inh: 7; PLCg1 inh: 2; KLK7 zymogen act: 0; ADAM10 inh: 2; ADAM17 inh: 0

Results for CCOc1ccc(Cl)cc1S(=O)(=O)N1CCC(C(=O)N2CCCC2)CC1 ?
PLCb3 inh: -2; PLCg1 inh: -2; KLK7 zymogen act: 0; ADAM10 inh: 5; ADAM17 inh: 0

Source: PubChem
